In PubChem BioAssay:
For some assays here: Results with a measured potency or affinity are listed apart. Activity calls are given as the source filed them. Unless noted, how the calls were made is not given here.

System: not listed separately
Assay: inhibition of 3D7 malaria parasite growth – strain 3D7 (AID 2306);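 further: 0% = DMSO wells and 100% = chloroquine plus artemisinin control wells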
Details: P. falciparum 3D7 erythrocytic growth, LDH absorbance, 72 h; at 2 µM; stronger effect = higher value

| SMILES | growth inhibition |
| --- | --- |
| CN(CCCCCN1CCC(NC(=O)Nc2ccc(C(F)(F)F)cc2)C1)C(=O)/C=C/c1ccc(Cl)c(Cl)c1 (stereo not given) | 101% (active) |
| O=[N+]([O-])c1cccc(CNCC2CCN(Cc3ccc4ccccc4c3)CC2)c1 | 100% (active) |
| CCCCCCN1CCC(CNCc2cccc([N+](=O)[O-])c2)CC1 | 95% (active) |
| COc1ccc(-c2nonc2NC(=O)c2ccc(OC(C)C)cc2)cc1OC | 100% (active) |
| CN1CCN(CC(O)CNC(=O)Nc2ccc(Cl)cc2)CC1 (stereo not given) | 99% (active) |
| CCN(CC)S(=O)(=O)n1ncc2c3c(N)nc(N)nc3ccc21 | 93% (active) |
| CCNc1cc(C(=O)N[C@@H](Cc2ccccc2)[C@H](O)CNC23CC4CC(CC(C4)C2)C3)cc(N2CCCCS2(=O)=O)c1 | 98% (active) |
| Cn1cncc1-c1ccc2ncnc(Nc3ccc4c(cnn4Cc4ccccc4)c3)c2c1 | 100% (active) |
| CNC(=O)c1cc(NCCCNCc2ccc(Cl)c(C(F)(F)F)c2)nc2ccccc12 | 91% (active) |
| O=C(N[C@@H](Cc1ccccc1)C(=O)NCCN1CCCCC1)c1ccc(O)c(-c2cccc(C(F)(F)F)c2)c1 | 92% (active) |
| CN(C)CCNCc1ccc(-c2cccc(-c3nc4ccccc4[nH]3)c2)cc1 | 101% (active) |
| Cc1cc(N[C@@H](Cc2ccccc2)C(=O)Nc2ccccc2)nc(NCCc2ccc(F)cc2)n1 | 96% (active) |
| CC(=O)Nc1nc(C(=O)Nc2cccc(-c3cccc(-c4nc5c(C)cccc5[nH]4)c3)c2)cs1 | 101% (active) |
| O=C(Nc1ccc(-c2csc3nccn23)cc1)c1ccc(Cl)cc1 | 100% (active) |
| CN(CC(=O)Nc1ccc(F)cc1)C(=O)c1ccc(-c2ccc(F)cc2)o1 | 89% (active) |
| Cc1ccc(-c2cnc(N)c3cc(-c4ccnc(N)n4)ccc23)cc1 | 99% (active) |
| CCNc1cc(C(=O)N[C@@H](Cc2ccccc2)[C@H](O)CNCCc2cccc3ccccc23)cc(N2CCCC2=O)c1 | 86% (active) |
| Nc1cc(-c2cccc(Cl)c2)nn1-c1ccnc2cc(Cl)ccc12 | 99% (active) |
| Cc1cccc(CNc2nccc3[nH]c4ccccc4c23)c1 | 92% (active) |
| COc1ccccc1CCCON1C(N)=NC(N)=NC1(C)C | 95% (active) |

| SMILES | growth inhibition |
| --- | --- |
| CC1CCC(NC(=O)c2nn(-c3ccc(Cl)cc3)c(=O)c3ccccc23)CC1 (stereo not given) | 91% (active) |
| CC1(C)N=C(N)N=C(N)N1c1cc(Cl)c(Cl)cc1Cl | 95% (active) |
| COc1cccc(-c2cc(C(=O)Nc3ccc4nc(-c5ccccc5)[nH]c4c3)[nH]n2)c1 | 100% (active) |
| Cc1cc(NCC(c2ccccc2)c2ccccc2)nc(NCC2CCCCC2)n1 | 100% (active) |
| C=CCc1cc(OC)ccc1OCCCOc1c(C)nc(N)nc1N | 92% (active) |
| Cc1c(-c2ccc(C(=O)NC3CC(C)(C)NC(C)(C)C3)cc2)[nH]c2cc(Cl)c(Cl)cc12 | 98% (active) |
| CC(C)NCc1ccc(-c2ccc(NC(=O)c3ccc(Cl)cc3)cc2)cc1 | 90% (active) |
| CN1CCN(c2cccc(-c3nnc(-c4ccc(OCC(=O)NCc5cccc(C(F)(F)F)c5)c([N+](=O)[O-])c4)o3)c2)CC1 | 90% (active) |
| N#Cc1ccc(CN2CCC(Oc3ccc(NC(=O)c4cccs4)cc3Cl)C2)cc1 (stereo not given) | 96% (active) |
| COc1ccc(NC(=O)CSc2nc(-c3ccccc3Cl)ns2)cc1OC | 97% (active) |
| CCNc1cc(C(=O)N[C@@H](Cc2ccccc2)[C@H](O)CNC2(C(C)C)CCC2)cc(N2CCCCS2(=O)=O)c1 | 99% (active) |
| COc1ccc(-c2c3c(=O)n(C)c(=O)n(C)c3c3nnc4ccccc4n23)cc1 | 96% (active) |
| COc1ccc(NC(=O)c2cn(-c3ccc(C(C)(C)C)cc3)nc2C)cc1N1CCN(C)CC1 | 96% (active) |
| Cc1cc(NN=Cc2ccccc2F)c2cc(C(F)(F)F)ccc2n1 | 102% (active) |
| COc1ccc2nccc([C@@H](O)CN3CCC(NCCOc4ccc(F)cc4Cl)CC3)c2c1 | 99% (active) |
| O=[N+]([O-])c1ccc(Oc2ccccc2CNCC2CCN(CC3CCCCC3)CC2)cc1 | 89% (active) |
| COc1ccc(Cl)cc1N1CCN(CCCNC(=O)c2ccc(-c3nc4cc(Cl)c(C)cc4[nH]3)c(F)c2)CC1 | 99% (active) |
| c1csc(-c2nc(NCC3CCCO3)ncc2-c2ccsc2)n1 (stereo not given) | 89% (active) |
| CCOc1ccc(C(C)NC(=O)C2COc3ccccc3O2)cc1OCC (stereo not given) | 101% (active) |
| CC1(C)N=C(N)N=C(N)N1OCCCOc1cc(Cl)cc(Cl)c1 | 95% (active) |

Target: Calcium-dependent protein kinase 1 (Plasmodium falciparum (isolate 3D7)) (UniProt P62344)
Assay: PfCDPK1 kinase inhibitors, biochemical, TCAMS library (AID 1159585; cut-off not given, nearly all actives have IC50 up to about 0.98 µM;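 further: inhibitors leave more ATP so luminescence rises with inhibition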)
Details: recombinant PfCDPK1, Kinase-Glo ATP depletion luminescence

Chain of Calcium-dependent protein kinase 1 (Plasmodium falciparum (isolate 3D7)) (P62344 whole entry, looked up): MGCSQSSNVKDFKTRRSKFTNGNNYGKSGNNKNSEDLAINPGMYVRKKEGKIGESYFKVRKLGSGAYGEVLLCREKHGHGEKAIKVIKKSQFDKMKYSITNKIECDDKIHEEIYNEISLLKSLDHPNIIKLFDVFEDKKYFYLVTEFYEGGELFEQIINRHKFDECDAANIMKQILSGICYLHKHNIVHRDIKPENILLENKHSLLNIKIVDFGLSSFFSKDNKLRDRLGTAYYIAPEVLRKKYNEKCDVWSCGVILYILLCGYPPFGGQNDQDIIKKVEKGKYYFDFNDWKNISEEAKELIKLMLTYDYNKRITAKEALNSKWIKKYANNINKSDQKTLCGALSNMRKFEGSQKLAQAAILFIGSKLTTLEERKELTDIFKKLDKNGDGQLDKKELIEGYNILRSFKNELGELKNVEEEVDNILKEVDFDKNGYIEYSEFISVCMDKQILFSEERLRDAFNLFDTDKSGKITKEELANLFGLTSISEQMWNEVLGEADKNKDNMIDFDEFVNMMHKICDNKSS

| SMILES | outcome |
| --- | --- |
| CN(CCCCCN1CCC(NC(=O)Nc2ccc(C(F)(F)F)cc2)C1)C(=O)/C=C/c1ccc(Cl)c(Cl)c1 (stereo not given) | inactive |
| O=[N+]([O-])c1cccc(CNCC2CCN(Cc3ccc4ccccc4c3)CC2)c1 | inactive |
| CCCCCCN1CCC(CNCc2cccc([N+](=O)[O-])c2)CC1 | inactive |
| COc1ccc(-c2nonc2NC(=O)c2ccc(OC(C)C)cc2)cc1OC | inactive |
| CN1CCN(CC(O)CNC(=O)Nc2ccc(Cl)cc2)CC1 (stereo not given) | inactive |
| CCN(CC)S(=O)(=O)n1ncc2c3c(N)nc(N)nc3ccc21 | inactive |
| CCNc1cc(C(=O)N[C@@H](Cc2ccccc2)[C@H](O)CNC23CC4CC(CC(C4)C2)C3)cc(N2CCCCS2(=O)=O)c1 | inactive |
| Cn1cncc1-c1ccc2ncnc(Nc3ccc4c(cnn4Cc4ccccc4)c3)c2c1 | inactive |
| CNC(=O)c1cc(NCCCNCc2ccc(Cl)c(C(F)(F)F)c2)nc2ccccc12 | inactive |
| O=C(N[C@@H](Cc1ccccc1)C(=O)NCCN1CCCCC1)c1ccc(O)c(-c2cccc(C(F)(F)F)c2)c1 | inactive |
| CN(C)CCNCc1ccc(-c2cccc(-c3nc4ccccc4[nH]3)c2)cc1 | inactive |
| Cc1cc(N[C@@H](Cc2ccccc2)C(=O)Nc2ccccc2)nc(NCCc2ccc(F)cc2)n1 | inactive |
| CC(=O)Nc1nc(C(=O)Nc2cccc(-c3cccc(-c4nc5c(C)cccc5[nH]4)c3)c2)cs1 | inactive |
| O=C(Nc1ccc(-c2csc3nccn23)cc1)c1ccc(Cl)cc1 | inactive |
| CN(CC(=O)Nc1ccc(F)cc1)C(=O)c1ccc(-c2ccc(F)cc2)o1 | inactive |
| Cc1ccc(-c2cnc(N)c3cc(-c4ccnc(N)n4)ccc23)cc1 | inactive |
| CCNc1cc(C(=O)N[C@@H](Cc2ccccc2)[C@H](O)CNCCc2cccc3ccccc23)cc(N2CCCC2=O)c1 | inactive |
| Nc1cc(-c2cccc(Cl)c2)nn1-c1ccnc2cc(Cl)ccc12 | inactive |
| Cc1cccc(CNc2nccc3[nH]c4ccccc4c23)c1 | inactive |
| COc1ccccc1CCCON1C(N)=NC(N)=NC1(C)C | inactive |

| SMILES | outcome |
| --- | --- |
| CC1CCC(NC(=O)c2nn(-c3ccc(Cl)cc3)c(=O)c3ccccc23)CC1 (stereo not given) | inactive |
| CC1(C)N=C(N)N=C(N)N1c1cc(Cl)c(Cl)cc1Cl | inactive |
| COc1cccc(-c2cc(C(=O)Nc3ccc4nc(-c5ccccc5)[nH]c4c3)[nH]n2)c1 | inactive |
| Cc1cc(NCC(c2ccccc2)c2ccccc2)nc(NCC2CCCCC2)n1 | inactive |
| C=CCc1cc(OC)ccc1OCCCOc1c(C)nc(N)nc1N | inactive |
| Cc1c(-c2ccc(C(=O)NC3CC(C)(C)NC(C)(C)C3)cc2)[nH]c2cc(Cl)c(Cl)cc12 | inactive |
| CC(C)NCc1ccc(-c2ccc(NC(=O)c3ccc(Cl)cc3)cc2)cc1 | inactive |
| CN1CCN(c2cccc(-c3nnc(-c4ccc(OCC(=O)NCc5cccc(C(F)(F)F)c5)c([N+](=O)[O-])c4)o3)c2)CC1 | inactive |
| N#Cc1ccc(CN2CCC(Oc3ccc(NC(=O)c4cccs4)cc3Cl)C2)cc1 (stereo not given) | inactive |
| COc1ccc(NC(=O)CSc2nc(-c3ccccc3Cl)ns2)cc1OC | inactive |
| CCNc1cc(C(=O)N[C@@H](Cc2ccccc2)[C@H](O)CNC2(C(C)C)CCC2)cc(N2CCCCS2(=O)=O)c1 | inactive |
| COc1ccc(-c2c3c(=O)n(C)c(=O)n(C)c3c3nnc4ccccc4n23)cc1 | inactive |
| COc1ccc(NC(=O)c2cn(-c3ccc(C(C)(C)C)cc3)nc2C)cc1N1CCN(C)CC1 | inactive |
| Cc1cc(NN=Cc2ccccc2F)c2cc(C(F)(F)F)ccc2n1 | inactive |
| COc1ccc2nccc([C@@H](O)CN3CCC(NCCOc4ccc(F)cc4Cl)CC3)c2c1 | inactive |
| O=[N+]([O-])c1ccc(Oc2ccccc2CNCC2CCN(CC3CCCCC3)CC2)cc1 | inactive |
| COc1ccc(Cl)cc1N1CCN(CCCNC(=O)c2ccc(-c3nc4cc(Cl)c(C)cc4[nH]3)c(F)c2)CC1 | inactive |
| c1csc(-c2nc(NCC3CCCO3)ncc2-c2ccsc2)n1 (stereo not given) | inactive |
| CCOc1ccc(C(C)NC(=O)C2COc3ccccc3O2)cc1OCC (stereo not given) | inactive |
| CC1(C)N=C(N)N=C(N)N1OCCCOc1cc(Cl)cc(Cl)c1 | inactive |
